# Assays:
# Experiment in all cases: SPOT peptide array binding signal intensity (averaged, normalized) (arbitrary units (background-subtracted, floor 0; scale differs between SH3 domains)); higher = stronger binding of the SH3 domain to the peptide
# [1] = molecular target: ScBbc1
# How it was run: (§1)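 Cellulose membranes carried synthetic 15-mer peptides with cysteines swapped for serines. These were incubated overnight at 4°C with 10 μg/ml of GST-fused SH3 domains from four yeast species in TBS-based blocking buffer. Binding signal, detected with anti-GST antibody and quantified in Genespotter, is the normalized, background-subtracted spot intensity averaged over replicates, in arbitrary units specific to each domain.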
# [2] = molecular target: ScBem1-D1
# How it was run: as §1
# [3] = molecular target: ScBzz1-D1
# How it was run: as §1
# [4] = molecular target: ScBzz1-D2
# How it was run: as §1
# [5] = molecular target: ScCyk3
# How it was run: as §1
# [6] = molecular target: ScFus1
# How it was run: as §1
# [7] = molecular target: ScHof1
# How it was run: as §1
# [8] = molecular target: ScHse1
# How it was run: as §1
# [9] = molecular target: ScLsb1
# How it was run: as §1
# [10] = molecular target: ScLsb2
# How it was run: as §1
# [11] = molecular target: ScLsb3
# How it was run: as §1
# [12] = molecular target: ScLsb4
# How it was run: as §1
# [13] = molecular target: ScMyo3
# How it was run: as §1
# [14] = molecular target: ScMyo5
# How it was run: as §1
# [15] = molecular target: ScNbp2
# How it was run: as §1
# [16] = molecular target: ScPex13
# How it was run: as §1
# [17] = molecular target: ScRvs167
# How it was run: as §1
# [18] = molecular target: ScSho1
# How it was run: as §1
# [19] = molecular target: ScSla1-D1-D2
# How it was run: as §1
# [20] = molecular target: ScSla1-D3
# How it was run: as §1
# [21] = molecular target: SpAbp1-D1
# How it was run: as §1
# [22] = molecular target: SpBbc1
# How it was run: as §1
# [23] = molecular target: SpBzz1-D1
# How it was run: as §1
# [24] = molecular target: SpBzz1-D2
# How it was run: as §1
# [25] = molecular target: SpCyk3
# How it was run: as §1
# [26] = molecular target: SpHof1
# How it was run: as §1
# [27] = molecular target: SpHof1-2
# How it was run: as §1
# [28] = molecular target: SpHof1-3
# How it was run: as §1
# [29] = molecular target: SpHse1
# How it was run: as §1
# [30] = molecular target: SpLsb1
# How it was run: as §1
# [31] = molecular target: SpLsb4
# How it was run: as §1
# [32] = molecular target: SpMyo1
# How it was run: as §1
# [33] = molecular target: SpNbp2
# How it was run: as §1
# [34] = molecular target: SpPex13
# How it was run: as §1
# [35] = molecular target: SpRvs167
# How it was run: as §1
# [36] = molecular target: SpSla1-D1-D2
# How it was run: as §1
# [37] = molecular target: SpSla1-D3
# How it was run: as §1
binder,measurement,setting,value
PSTMDFPKLPSFQNS,SPOT peptide array binding signal intensity,[1],≤ 0
same,SPOT peptide array binding signal intensity,[2],≤ 0
same,SPOT peptide array binding signal intensity,[3],2
same,SPOT peptide array binding signal intensity,[4],10.5
same,SPOT peptide array binding signal intensity,[5],5
same,SPOT peptide array binding signal intensity,[6],414
same,SPOT peptide array binding signal intensity,[7],88.2
same,SPOT peptide array binding signal intensity,[8],130
same,SPOT peptide array binding signal intensity,[9],11
same,SPOT peptide array binding signal intensity,[10],≤ 0
same,SPOT peptide array binding signal intensity,[11],184
same,SPOT peptide array binding signal intensity,[12],140
same,SPOT peptide array binding signal intensity,[13],28.5
same,SPOT peptide array binding signal intensity,[14],10.5
same,SPOT peptide array binding signal intensity,[15],252
same,SPOT peptide array binding signal intensity,[16],221
same,SPOT peptide array binding signal intensity,[17],11.3
same,SPOT peptide array binding signal intensity,[18],528
same,SPOT peptide array binding signal intensity,[19],60
same,SPOT peptide array binding signal intensity,[20],290
same,SPOT peptide array binding signal intensity,[21],≤ 0
same,SPOT peptide array binding signal intensity,[22],≤ 0
same,SPOT peptide array binding signal intensity,[23],205
same,SPOT peptide array binding signal intensity,[24],10.5
same,SPOT peptide array binding signal intensity,[25],1
same,SPOT peptide array binding signal intensity,[26],30.2
same,SPOT peptide array binding signal intensity,[27],72.2
same,SPOT peptide array binding signal intensity,[28],18
same,SPOT peptide array binding signal intensity,[29],289
same,SPOT peptide array binding signal intensity,[30],≤ 0
same,SPOT peptide array binding signal intensity,[31],658
same,SPOT peptide array binding signal intensity,[32],91.5
same,SPOT peptide array binding signal intensity,[33],130
same,SPOT peptide array binding signal intensity,[34],38
same,SPOT peptide array binding signal intensity,[35],59
same,SPOT peptide array binding signal intensity,[36],4
same,SPOT peptide array binding signal intensity,[37],133

# — the supplement of paper PMC4466140
